Where “and” joins values, the source holds several entries; their conditions need not be identical. Equal values may be shown once. Inconclusive results are not listed. A number with no mark means an inactive call. Calls of active or inactive are those of the source. Calls come from the whole dose curve; as a rule, active = well fitted cell-killing curve with a large enough effect; inconclusive = small, poorly fitted or top-dose-only effect, or effect the other way; inactive = no such curve, though single readings can be large or run the other way.
Assay: Viability qHTS for spleen associated tyrosine kinase inhibitor (SYKi) drug resistant MV4-11 cells (AID 1963824); note: nearly all actives have a fitted effect of over 35% in size
Settings: SYKi-resistant MV4-11 viability, CellTiter-Glo, 72 h; series mostly up to 45 µM
Source text: Department of Medicine, Hematology/Oncology
University Hospital Frankfurt, Germany.
Trials have shown promising clinical activity of the selective SYK inhibitor entospletinib in patients with high expressing HOXA9/MEIS1 acute leukemias. As the development of resistance mechanisms is a common problem in the use of targeted drugs, we performed a chemical library screen to identify drug sensitivities in SYK inhibitor resistant AML cells. […] Glucocorticoids are potent immunosuppressants which work in part by inhibiting the transcription of cytokine genes.
Described herein is a viability screen to look for activity in the SYK inhibitor drug resistant cell line against four NCATS compound libraries (MIPE 5.0, NPC, NPACT, and Kinase) totaling 11372 compounds. Active hits were reacquired for confirmation and further secondary assay testing.
SEQUENCE No. (e.g., 1, 2, 3, etc.); […] (e.g., Cells, Incubation, Reagent, etc.); VALUE; DESCRIPTION.
1; Media; 2uL; white, solid-bottom Corning assay plate.
2; Compounds; 23nL; Echo acoustic dispenser.
3; Cell; 5uL; 500 cells per well.
4: Incubation; 72hr; 37 C, 5% CO2, 95% humidity.
5; Reagent; 3uL; CellTiter-Glo reagent (Promega).
6; Incubation; 10min; room temperature.
7; Detection; Luminescence; ViewLux plate reader (PerkinElmer).
NOTES (numbers refer to Sequence numbers above
1. Quantitative high-throughput screening (qHTS) of small molecule compounds was conducted on drug resistant SYKi MV4-11 cell line.
2. Twenty-three nanoliter of small molecule compounds were added to each assay plates using the Echo acoustic dispenser (Beckman Coulter).
3. Cells were seeded into the assay plates at a final density of 500 cells in 5uL of media per well using the Multidrop Combi dispenser.
4. Plates were covered with stainless steel gasketed lids and incubated for 72 hours at standard cell culture conditions.
5. Viability was assessed by adding 3uL of CellTiter-Glo detection reagent (Promega).
6. Plates were covered with gasket lids and incubated for 10 minutes at room temperature.
7. Luminescence was measured on a ViewLux plate reader (PerkinElmer).
Potency is the fitted concentration of half-maximal effect.

With CC[C@H](Nc1ncnc2nc[nH]c12)c1oc2ccccc2c(=O)c1-c1cccc(F)c1 as the compound, how does the Potency read?
Its Potency is 14.8 µM (active).

For Cc1cc(C)nc(SCC(=O)Nc2ncc(Cc3cccc4ccccc34)s2)n1, which Potency is on record?
The Potency was 10.3 µM (active).

For COc1cc(O)cc(C)c1C(=O)OC1C(CO)OC(OC2C(O)C(O)C(O)C(O)C2O)C(O)C1O (stereo not given), which Potency is on record?
The Potency was “inactive”.

Which Potency does the source give for Cc1noc(-c2ccc(-c3ccc(C4(C(=O)O)CC4)cc3)cc2)c1NC(=O)O[C@H](C)c1ccccc1 here?
Its Potency is 11.8 µM (active).

With CNC(=O)[C@H]1O[C@@H](n2cnc3c(NCc4ccc(N)c(I)c4)ncnc32)[C@H](O)[C@@H]1O as the compound, how does the viability, % of control read?
Its viability, % of control is 80.4% [at 9.25 µM].

For C=CCN(/C=C1\C(=O)OC(COC)C2(C)C1=C(O)C(=O)C1=C2C(OC(C)=O)CC2(C)C(=O)CCC12)CC=C (stereo not given), which Potency is on record?
The Potency was 20.6 µM (active).

For C=CCOc1ccccc1OCC(O)CNC(C)C (stereo not given), which Potency is on record?
Its Potency is “inactive”.

With COc1ccc(-c2cnc(-c3cccc4c3-c3ccccc3C4=O)o2)cc1 as the compound, how does the Potency read?
Its Potency is 0.0709 µM (active).

Which Potency does the source give for COc1ccc(NS(=O)(=O)c2ccc(N)cc2)nn1 here?
Its Potency is “inactive”.

Which Potency does the source give for CN1CCC(=C2c3ccccc3Sc3ccccc32)CC1 here?
The Potency was 16.8 µM (active).

With CCCCCCCCCCCCCC[N+](C)(C)Cc1ccccc1 as the compound, how does the Potency read?
The Potency was 3.35 µM (active).

With COc1cccc(N2CCN(C3=Nc4c(F)cccc4[C@H](CC(=O)O)N3c3cc(C(F)(F)F)ccc3OC)CC2)c1 as the compound, how does the Potency read?
The Potency was 18.4 µM (active).

Which Potency does the source give for C=C1/C(=C\C=C2/CCC[C@]3(C)[C@@H]([C@H](C)CCCC(C)(C)O)CC[C@@H]23)C[C@@H](O)C[C@@H]1O here?
The Potency was 1.48 µM (active).

With O=C(O)/C=C(\CC(=O)O)C(=O)O as the compound, how does the Potency read?
The Potency was “inactive”.

Which Potency does the source give for Cc1cc(Nc2ncc3cc(-c4c(Cl)cccc4Cl)c(=O)n(C)c3n2)ccc1F here?
Its Potency is 0.517 µM (active).

For CCCCCCCCCCC(CO)CCCCCCCC (stereo not given), which Potency is on record?
The Potency was “inactive”.

For CCS(=O)(=O)c1cccc(-c2cc(C(=O)NC3CCN(C)CC3)c(C)c3[nH]c4ncc(C)cc4c23)c1, which Potency is on record?
Its Potency is 36 nM (active) and 66.1 nM (active).

Which Potency does the source give for Nc1nc2c(c(=O)[nH]1)C[C@@H](CCc1ccc(C(=O)N[C@@H](CCC(=O)O)C(=O)O)cc1)CN2 here?
The Potency was 0.0092 µM (active).

Which Potency does the source give for CC(=O)O[C@H]1[C@@H](O)[C@H](O[C@H]2[C@@H]3C=CO[C@@H](O[C@H]4O[C@@H](CO)[C@H](O)[C@@H](O)[C@@H]4O)[C@@H]3[C@@]3(CO)O[C@@H]23)O[C@@H](C)[C@@H]1OC(=O)/C=C/c1ccccc1 here?
The Potency was “inactive”.

For O=C(c1ccc(F)c(F)c1Nc1ccc(I)cc1F)N1CC(O)(C2CCCCN2)C1 (stereo not given), which Potency is on record?
Its Potency is 0.326 µM (active).

Which viability, % of control does the source give for CC(C)=CCC[C@](C)(O[C@@H]1O[C@H](CO)[C@@H](O)[C@H](O)[C@H]1O)[C@H]1CC[C@]2(C)[C@@H]1[C@H](O)CC1[C@@]3(C)CC[C@H](O)C(C)(C)C3[C@@H](O[C@@H]3O[C@H](CO)[C@@H](O)[C@H](O)[C@H]3O[C@@H]3O[C@@H](C)[C@H](O)[C@@H](O)[C@H]3O)C[C@]12C (stereo not given in full) here?
The viability, % of control was 105% [at 9.25 µM].

With CCOc1cc(N2CCC(O)CC2)ccc1Nc1ncc2c(n1)N(C)c1ccccc1C(=O)N2C as the compound, how does the Potency read?
Its Potency is 1.03 µM (active).

With CC(C(=O)O)c1ccc2c(c1)[nH]c1ccc(Cl)cc12 (stereo not given) as the compound, how does the Potency read?
The Potency was “inactive”.

With CCN1CCc2nc(N)oc2CC1 as the compound, how does the Potency read?
The Potency was “inactive”.

For N#Cc1c(Oc2ccc(F)c(NC(=O)Cc3cccc(C(F)(F)F)c3)c2)ccc2nc(NC(=O)C3CC3)sc12, which Potency is on record?
The Potency was 1.64 µM (active).

Which Potency does the source give for COC(=O)c1c(CC=C(C)C)c(OC2OC(CO)C(O)C(O)C2O)c2ccccc2c1OC1OC(CO)C(O)C(O)C1O (stereo not given) here?
Its Potency is “inactive”.

Which Potency does the source give for CCN1CCC(n2cc(CNc3cc(Cl)c4ncc(C#N)c(Nc5ccc(F)c(Cl)c5)c4c3)nn2)CC1 here?
Its Potency is 11.6 µM (active).

Which Potency does the source give for C=C(CCO)C(=O)OCC1OCC(OC(=O)C(=C)CCO[C@@H]2O[C@H](COC(=O)C(=C)CCO[C@@H]3O[C@H](CO)[C@@H](O)[C@H](O)[C@H]3O)[C@@H](O)[C@H](O)[C@H]2O)C(O)C1O (stereo not given in full) here?
Its Potency is “inactive”.

With C[C@]12CCC(=O)C=C1CC[C@@H]1[C@@H]2[C@@H](O)C[C@@]2(C)[C@H]1CC[C@]2(O)C(=O)CO as the compound, how does the Potency read?
Its Potency is “inactive”.

For CCC[C@@H]1C[C@@H](C(=O)N[C@@H]([C@H]2O[C@H](SC)[C@H](O)[C@@H](O)[C@H]2O)[C@H](C)Cl)N(C)C1, which Potency is on record?
The Potency was “inactive”.

For O=C(NCC1CCN(Cc2cccc(Cl)c2)CC1)[C@@H]1CCCN(c2ncnc3c2nc2n3CCCC2)C1, which Potency is on record?
The Potency was 10.3 µM (active).

With CCC1(c2ccccc2)C(=O)NCNC1=O as the compound, how does the Potency read?
The Potency was “inactive”.

With CC(C)(OC1OC(CO)C(O)C(O)C1O)C1CCC(O)(CO)C2CC(=O)C(C)(O)C2C1 (stereo not given) as the compound, how does the Potency read?
The Potency was “inactive”.

Which Potency does the source give for CC(=O)C1=CCC2C3CC=C4CC(O)CC(O)C4(C)C3C(O)CC12C (stereo not given) here?
Its Potency is 16.1 µM (active).

Which Potency does the source give for C/C=C(\C)C(=O)OCC1OC(OCC2OC(OC3(CO)OC(CO)C(O)C3O)C(O)C(O)C2O)C(O)C(O)C1O (stereo not given) here?
Its Potency is “inactive”.

For CC(=O)OC1C(O)CC2(C)C(CCC3(C)C2CC=C2C4C5(CCC(CO[C@@H]6O[C@H](CO)[C@@H](O)[C@H](O)[C@H]6O)(OC5=O)C4(C)O)C(O)CC23C)C1(C)C (stereo not given in full), which Potency is on record?
Its Potency is “inactive”.

With CCn1c(-c2nonc2N)nc2c(C#CCO)ncc(OCCCN)c21 as the compound, how does the Potency read?
Its Potency is 1.84 µM (active).

With Cc1ncc(NC(=O)c2ccc(CN3CCN(C)CC3)c(C(F)(F)F)c2)cc1Nc1nccc(-c2cccnc2)n1 as the compound, how does the Potency read?
The Potency was 2.06 µM (active) and 3.32 µM (active).

For CC(=O)CC(c1ccccc1)c1c(O)c2ccccc2oc1=O (stereo not given), which Potency is on record?
The Potency was “inactive”.

With O=C1CC2(CCCC2)CC(=O)N1CCNCC1COc2ccccc2O1 (stereo not given) as the compound, how does the Potency read?
Its Potency is “inactive”.

Source: PubChem BioAssay (NCATS)
